{
  "source": "PubChem BioAssay (NCATS)",
  "note": "Inconclusive results are not listed. Where a call stands in place of a potency, no number is given. The source made the active and inactive calls. Calls come from the whole dose curve; as a rule, active = well fitted inhibition curve with a large enough effect; inconclusive = small, poorly fitted or top-dose-only effect; inactive = flat fitted curve, though single readings scatter.",
  "data": [
    {"tested_on": "ATS189", "assay": "qHTS profiling for inhibitors of Plasmodium falciparum proliferation (AID 504749); note: nearly all actives have a fitted effect of over 60% in size", "settings": "P. falciparum in erythrocytes, SYBR Green DNA, 72 h; series mostly up to 28.7 µM", "summary_of_the_method": "(§1)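 Parasite proliferation within erythrocytes, 72 h exposure. Endpoint: SYBR Green I fluorescence after overnight lysis at room temperature. Controls: 0.29 uM artemisinin, DMSO.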", "values": [
      {"smiles": "CC(=O)OCC(=O)[C@H]1CC[C@H]2[C@@H]3CCC4=CC(=O)CC[C@]4(C)[C@H]3CC[C@]12C", "Potency": "inactive"},
      {"smiles": "CN(C)C(=O)Nc1ccc(Cl)c(Cl)c1", "Potency": "inactive"},
      {"smiles": "C#C[C@]1(OC(C)=O)CC[C@H]2[C@@H]3CCC4=C/C(=N/O)CC[C@@H]4[C@H]3CC[C@@]21CC", "Potency": "inactive"},
      {"smiles": "CCC(CC)(CC(=O)Nc1cccc(/C=C/c2nc(C3CCC3)cs2)c1)C(=O)O", "Potency": "inactive"},
      {"smiles": "NCCNc1cccc2ccccc12", "Potency": "inactive"}
    ]},
    {"tested_on": "ATS95", "assay": "qHTS profiling for inhibitors of Plasmodium falciparum proliferation (AID 504749); note: nearly all actives have a fitted effect of over 60% in size", "settings": "P. falciparum in erythrocytes, SYBR Green DNA, 72 h; series mostly up to 28.7 µM", "summary_of_the_method": "as §1", "values": [
      {"smiles": "O=C(Oc1cccc2cccnc12)c1ccccc1", "Potency": "inactive"},
      {"smiles": "NC(=O)C1(N2CCCCC2)CCN(CCCC(=O)c2ccc(F)cc2)CC1", "Potency": "inactive"},
      {"smiles": "CCOC(=O)C(C#N)=C(c1ccccc1)c1ccccc1", "Potency": "inactive"},
      {"smiles": "COc1ccc(CN(CCN(C)C)c2ncccn2)cc1", "Potency": "inactive"},
      {"smiles": "CCCCC(CC)COC(=O)/C=C/c1ccc(OC)cc1", "note": "(centres undefined)", "Potency": "inactive"},
      {"smiles": "COc1ccc2c(c1)c1c3n2CCN(C)C3=NCC1", "Potency": "inactive"},
      {"smiles": "O=C1C(O)=C(O)C(=O)C(O)=C1O", "Potency": "inactive"},
      {"smiles": "Cc1cc(-c2ccccc2)nnc1NCCN1CCOCC1", "Potency": "inactive"},
      {"smiles": "COc1ccc(CCN(C)CCCN2CCc3cc(OC)c(OC)cc3CC2=O)cc1OC", "Potency": "inactive"},
      {"smiles": "CC(C)=CCOc1ccc(/C=C/C(=O)c2ccc(OCC=C(C)C)cc2OCC(=O)O)cc1", "Potency": "inactive"},
      {"smiles": "COc1ccc(C(=O)c2ccccc2)c(O)c1", "Potency": "inactive"},
      {"smiles": "CCOC(=O)Nc1ccc2c(c1)N(C(=O)CCN1CCOCC1)c1ccccc1S2", "Potency": "inactive"},
      {"smiles": "CCCCNc1ccc(C(=O)OCCOCCOCCOCCOCCOCCOCCOCCOCCOC)cc1", "Potency": "inactive"},
      {"smiles": "NC(=O)n1c(O)c(C(=O)c2cccs2)c2cc(Cl)ccc21", "Potency": "inactive"}
    ]}
  ]
}
